The whole screen tested about 290,000 compounds, of which about 11,000 (3.8%) were called active. This is one part of a sample in which actives are shown more often than they occur. Values without a mark were called inactive.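 Rule for the calls: active = mean replicate inhibition above about 79%, with every replicate also reaching it (limit read from the data); inconclusive = only one of the two criteria met; inactive = mean below limit and not every replicate reaching it.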
Target: FAD-linked sulfhydryl oxidase ALR (Homo sapiens) (UniProt P55789)
Sequence (P55789 whole entry, looked up): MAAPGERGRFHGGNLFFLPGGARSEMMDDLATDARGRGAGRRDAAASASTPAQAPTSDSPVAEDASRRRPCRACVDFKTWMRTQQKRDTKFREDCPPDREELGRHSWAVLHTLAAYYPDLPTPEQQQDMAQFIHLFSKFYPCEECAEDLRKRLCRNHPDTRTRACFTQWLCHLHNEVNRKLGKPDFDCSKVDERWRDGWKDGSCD
Experiment: ALR-catalysed DTT oxidation blockers – biochemical, H2O2 detection, HRP-luminol luminescence, single point, primary screen (AID 485317)
Details: purified ALR, active compounds read high, concentration not given here

| SMILES | inhibition |
| --- | --- |
| COC(=O)Cc1ccc(OC(=O)C2CCN(S(=O)(=O)c3ccc(OC)c(OC)c3)CC2)cc1 | -4.72% |
| O=C(N/C(=C\c1ccc(F)cc1)C(=O)N1CCCCCC1)c1ccccc1 | 39.9% |
| CC(=O)Oc1cccc(N2C(=O)CC(Nc3ccc(N4CCOCC4)cc3)C2=O)c1 (stereo not drawn) | 97.2% (active) |
| COc1ccccc1C(CNC(=O)c1ccc(C)c(S(=O)(=O)N2CCCCC2)c1)N(C)C (stereo not drawn) | -5.4% |
| COCCCn1c(SCC(=O)Nc2oc(C)c3c(C)n[nH]c(=O)c23)nc2sc3c(c2c1=O)CCC3 | -9.92% |
| Nc1nc(SCC(=O)Nc2ccc(Cl)cc2C(F)(F)F)n[nH]1 | 0.457% |
| Cc1cc(N/N=C\c2ccc(Br)cc2)nc(-n2nc(C)cc2C)n1 | -2.32% |
| O=c1[nH]c(-c2ccccc2)c(-c2ccccc2)[nH]1 | 98.6% (active) |
| Cc1ccc(-c2n[nH]c(=S)n2/N=C/c2cc3c(cc2[N+](=O)[O-])OCO3)cc1 | -5.58% |
| O=C(CNC(=O)c1n[nH]c2ccccc12)Nc1cc(Cl)ccc1Cl | -1.04% |
| Oc1ccc2ccccc2c1N=Nc1nccs1 | -13.2% |
| CCCc1nnc(NC(=O)CN2C(=O)c3ccccc3S2(=O)=O)s1 | 1.19% |
| Cc1ccc(Cc2cnc(N)s2)o1 | 99.1% (active) |
| CC1CCN(c2c(NCc3ccc(C(=O)NCc4ccccc4)cc3)c(=O)c2=O)CC1 | 6.63% |
| O=C(CSc1nnc(Nc2ccccc2)s1)Nc1cccnc1Cl | 4.27% |
| O=C(O)Cc1ccc(NC(=O)Nc2cccc3ccccc23)cc1 | -53.7% |
| C/C(CC(=O)Nc1ccc(Cl)cc1)=N\NC(=O)C(=O)NCCO | 96.1% (active) |
| Cc1ccc(N2CCN(c3ccc(C)cc3)C2c2ccccn2)cc1 | 86.9% (active) |
| N#CCN(C(=O)COC(=O)C1CC2CCCC(C1)C2=O)c1ccccc1 (stereo not drawn) | -1.07% |
| CC(=O)Nc1ccc(NC(=O)C(NS(=O)(=O)c2ccc3c(c2)OCCO3)C(C)C)cc1 (stereo not drawn) | 1.95% |
| O=C(CCCN1C(=O)/C(=C\c2ccccc2)SC1=S)Nc1ccccc1O | 1.84% |
| O=C(CN1CCC(O)(c2ccccc2)CC1)Nc1ccc2c(c1)OCCO2 | -15.8% |
| CC(C)c1ccc(/C=C/C(=O)NNC(=O)c2cccnc2)cc1 | 3.18% |
| COc1ccccc1S(=O)(=O)NCc1ccc(C(=O)N(C)Cc2ccc(F)cc2)cc1 | -4.34% |

| SMILES | inhibition |
| --- | --- |
| CCCSc1ccc([C@H]2N[C@@](Cc3ccccc3)(C(=O)OC)[C@H]3C(=O)N(C)C(=O)[C@@H]23)cc1 | 4.44% |
| O=C(Cn1cnc2ccccc2c1=O)NNC(=O)c1ccccc1F | 29.2% |
| CCCC(=O)NC(C)C(c1cccs1)N1CCN(c2ccccc2)CC1 (stereo not drawn) | 97.6% (active) |
| COc1ccc2c(c1)CCNC2Cc1ccc(OC)c(O)c1 (stereo not drawn) | 22% |
| CCCCCCc1cc2cc(-c3nnc(-c4ccccc4)o3)c(=O)oc2cc1O | 1.08% |
| CCOc1ccc(C(=O)CCC(=O)NC2=NCCS2)cc1 | 2.64% |
| COc1cc(Cl)c(C)cc1NC(=O)CSc1nnc(-c2ccco2)n1CC(C)C | 2.64% |
| O=C(CN1C(=O)NC2(CCOc3ccccc32)C1=O)NCc1ccc(F)cc1 (stereo not drawn) | -3.27% |
| Cc1c(C(=O)NC(=S)NCc2cccnc2)oc2ccccc12 | 93.3% (active) |
| Cn1cccc1C(=O)OCC(=O)c1ccc(Br)s1 | 0.737% |
| O=C(O)c1ccc2c(c1)C(=O)N(c1ccc(/C=C/C(=O)c3ccccc3)cc1)C2=O | 50.4% |
| Cc1ccc(N2C(=O)CC(Sc3ncn[nH]3)C2=O)cc1 (stereo not drawn) | 45.4% |
| CCN(CC)c1ccc(/C=N/NC(=O)CNC(=O)c2cccnc2)cc1 | 98.6% (active) |
| O=C(c1cccs1)N1CCN(C(=O)N2CCOCC2)CC1 | 5.71% |
| CC(C)COc1ccc(C(=O)NNC(=O)CCC(=O)c2cccs2)cc1 | -17.3% |
| CCCCn1c(=S)[nH]c2cc(S(=O)(=O)N3CCCCC3)ccc21 | 9.62% |
| COc1ccc(-c2ccc(CCC(=O)O)n2-c2ccc(O)cc2)cc1 | 95.3% (active) |
| CSc1nsc(NC(=O)Nc2ccccc2)n1 | 4.37% |
| COc1ccc(NC(=O)CSc2ccc(-c3ccco3)nn2)c(OC)c1 | 0.2% |
| Cc1ccc(/C=N/NC(=O)CSc2nc3ccccc3o2)cc1 | -3.09% |
| CCOc1ncccc1C(=O)Nc1ccc2c(c1)OCCO2 | 4.02% |
| N#Cc1ccc(CN2CCN(CC(=O)Nc3ccccc3C(=O)NC3CC3)CC2)cc1 | -2.66% |
| Cc1nc(-c2ccc([N+](=O)[O-])cc2)c(-c2ccccc2)o1 | 97.6% (active) |
| O=C(NCc1ccccc1)C1=C[C@@H](c2ccccc2)C[C@@H](OCCCCO)O1 | -16.2% |

| SMILES | inhibition |
| --- | --- |
| Cc1ccc(NC(=O)CSc2nc(=O)n(CCN(C)C)c3c2CCCC3)c(C)c1 | 5.62% |
| C(=C\c1ccccc1)/CSc1nnc(-c2cccnc2)n1Cc1ccco1 | 87.9% (active) |
| O=C1NC(Cc2ccc(O)cc2)c2nc3ccc(Cl)cc3c(=O)n2-c2ccccc21 (stereo not drawn) | 1.75% |
| Cc1c(NC(=O)C(C)OC(=O)c2c3c(nc4ccccc24)CCC(C)C3)c(=O)n(-c2ccccc2)n1C (stereo not drawn) | 18% |
| COc1ccc(/C=C/C(=O)c2ccc(NS(=O)(=O)c3ccc(C)cc3)cc2)cc1O | 82.9% (active) |
| Cc1ccc(CNC(=O)c2ccc(CS(=O)Cc3cccc(Cl)c3)o2)cc1 (stereo not drawn) | 92.3% (active) |
| Cc1nc(C)c(-c2csc(NCCc3ccccc3)n2)s1 | 24% |
| COc1ccc(C(=O)NCC(c2ccco2)N2CCc3ccccc32)cc1OC (stereo not drawn) | 72.4% |
| COc1ccc(NC(=O)CSc2nc(C)cs2)cc1 | -14.7% |
| O=C(CCc1[nH]c2ccccc2c1Sc1ccccc1)N(CCO)CCO | 99% (active) |
| COc1ccccc1C(=O)NCCC(=O)NN1C(=O)NC2(CCCCC2)C1=O | -0.581% |
| O=C(CN1CCN(c2ccc(Cl)cc2)CC1)c1ccccc1 | 4.7% |
| Cc1cccc(NC(=O)CN2C(=O)c3ccccc3C2=O)c1C | 2.16% |
| CCc1nnc(NS(=O)(=O)c2ccc(NC(=S)NC(=O)c3cccs3)cc2)s1 | 63.2% |
| CCn1c(SCc2ccccc2)nc2c(c1=O)SCC2 | 90.4% (active) |
| CN=c1scc(-c2cc(OC)ccc2OC)n1/N=C/c1c(C)[nH]c2ccccc12 | 15.7% |
| CCCC(=O)Nc1ncnc2c1ncn2[C@@H]1O[C@@H]2OP(=O)(O)OC[C@H]2[C@H]1OC(=O)CCC | -3.4% |
| Cc1nc2ccccc2c(=O)n1-c1ccc(F)c(NC(=O)c2cccs2)c1 | -7.89% |
| CC(C)C[C@H](NC(=O)N1CCn2c1nc1ccccc12)C(=O)NC1CC1 | -10.7% |
| CCn1c(SCC(=O)Nc2ccc(OC)c(OC)c2)nnc1-c1c[nH]c2ccccc12 | -15.3% |
| CCCCN(C(=O)CSCC(=O)Nc1ccc(OC)cc1)c1c(N)n(CCC)c(=O)[nH]c1=O | 2.82% |
| Cc1ccc(-c2csc(NC(=O)c3cnccn3)n2)cc1C | -0.38% |
| Cc1ccc(CC2C(=O)N(c3ccc(F)cc3)C(=O)C2C)cc1 (stereo not drawn) | 1.22% |
| Cc1ccc(C(=O)Nc2ccccc2-c2ccccc2)cc1S(=O)(=O)Nc1ccccc1 | -2.08% |

| SMILES | inhibition |
| --- | --- |
| Cn1c(=O)n(Cc2ccco2)c(=N)c2c3c(sc21)CCCC3 | 3.35% |
| Cc1ccc(S(=O)(=O)N(C)C)cc1NC(=O)CN1c2cccc3cccc(c23)S1(=O)=O | -16.6% |
| CCN(C(=O)CSc1ncnc2sccc12)c1c(N)n(Cc2ccccc2)c(=O)[nH]c1=O | -0.954% |
| Nc1nnnn1CC(=O)N/N=C/c1ccc(-c2cccc(Cl)c2)o1 | -10.4% |
| O=S(=O)(NCCCc1ccccc1)c1ccc(Br)cc1 | 2.4% |
| COCCN(CCOC)S(=O)(=O)NC[C@H]1O[C@@H](n2cnc3c(N)ncnc32)[C@H](O)[C@@H]1O | 2.26% |
| Nc1c(N(CCCO)C(=O)C2CCCC2)c(=O)[nH]c(=O)n1Cc1ccccc1 | 2.17% |
| CCOc1cc(C(=O)Nc2ccc(S(=O)(=O)Nc3cnc4ccccc4n3)cc2)cc(OCC)c1OCC | 27.5% |
| Cc1ccsc1C(=O)N[C@@H](C)c1nnc2ccccn12 | -3.18% |
| COc1ccc2sc(-c3ccc(S(C)(=O)=O)cc3)c(C#Cc3cncn3C)c2c1 | 1.35% |
| O=C(NCCCc1ccccc1)C1CCC(=O)N(CCc2ccc(Cl)cc2)C1 (stereo not drawn) | 0.977% |
| O=C(c1cc(-c2ccc(Cl)s2)nc2ccccc12)N1CCOCC1 | -1.66% |
| Oc1ccccc1N1CCN(C(=S)NCc2ccccc2)CC1 | 96.4% (active) |
| O=C(COC(=O)c1cccs1)Nc1ccccc1Cl | 2.46% |
| CCOc1ccc(C(=O)Nc2ccc(S(=O)(=O)NCC3CCCO3)cc2)cc1OCC (stereo not drawn) | 1.23% |
| O=C(COC(=O)CN1C(=O)C2CCCCC2C1=O)Nc1ccc(F)c(F)c1F (stereo not drawn) | -5.29% |
| CCC(CO)Oc1cc(NCc2ccccc2)c2ncn(C3CCCC3)c2c1 (stereo not drawn) | 15.4% |
| Cc1ccc(-c2c3c(=O)n(C)c(=O)n(C)c3cn2-n2cnnc2)cc1 | 97.2% (active) |
| COc1cnn(-c2ccc([N+](=O)[O-])cc2)c(=O)c1Cl | 4% |
| CC(Sc1cccc[n+]1[O-])C(=O)Nc1cccc(S(=O)(=O)N2CCOCC2)c1 (stereo not drawn) | 96.9% (active) |
| COc1ccc(OC)c(S(=O)(=O)N2CCCC(C(=O)N3CCC(C(N)=O)CC3)C2)c1 (stereo not drawn) | -3% |

From PubChem BioAssay AID485317 (Broad Institute, 2010)
